Sampled rows, rich in hits. Any-hit rate of the full collection: about 7.5%.
SMN2 splice enh: SMN2 splice variant enhancement. AID 1458. actives 2.8% (n = 210,000). HEK293 SMN2-luciferase splicing reporter, luminescence, 30-36 h. Potency, µM (highest dose often 46.1 µM), actives largely listed as activators; note: nearly all actives have a fitted effect of over 55% in size
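HEK293 cells carry an SMN2 […]–luciferase reporter in which exon 7 inclusion puts luciferase in frame. Cells were plated 10-12 h before compound addition, then incubated 30-36 h at 37C. ONE-Glo luminescence was read; sodium butyrate at 4.5 mM final served as control.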
ELG1 genotoxic: genotoxicity induction in ELG1-luciferase HEK293T cells; actives 1.3% (n = 330,000); HEK293T ELG1-luciferase reporter, luminescence, 16 h; Potency, µM (doses to about 46 µM), hits mostly activators; AID 504466; note: nearly all actives have a fitted effect of over 60% in size
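DMSO vehicle served as control against compound-treated ELG1-luciferase HEK293T cells; exposure lasted 16 hr at 37 °C and 5% CO2, followed by ONE-Glo luminescence detection after 30 min.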
Luc counter: counter-screen: inhibitors of Kinase-Glo firefly luciferase; Kinase-Glo luciferase, ATP luminescence, 8 min; Potency, µM (top dose mostly 38.3 µM), hits mostly inhibitors; actives 0.28% (n = 200,000); AID 1379; note: nearly all actives have a fitted effect of over 60% in size
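Substrate mix (final 50 mM imidazole pH 7.2, 50 mM KCl, 7 mM MgCl2, 10 uM ATP, 0.01% Tween 20, 0.05% BSA) plus pin-tool compound, then Kinase-Glo detection mix; 8 min ambient, luminescence read.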
Rab9 prom act: activators of Rab9 promoter. Huh7 Rab9 promoter-luciferase reporter, luminescence, 24 h. Potency, µM (doses to about 9.22 µM), most hits filed as activators. actives 2.8% (n = 320,000). AID 485297; note: nearly all actives have a fitted effect of over 60% in size
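Huh7 cells stably carrying a Rab9 promoter-luciferase reporter, 1500 cells per well in OP-MEM I with 10% FBS, treated with compound 24 hours at 37C. Luciferase activity read by luminescence after 10 minutes with Amplite reagent.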
FLuc counter: counter-screen for miR-21 project: firefly luciferase inhibitors or activators; P08659; purified FLuc, Km substrates, luminescence inhibition; Potency, µM (series often up to 57.5 µM), actives largely listed as inhibitors; actives 6.9% (n = 360,000); note: nearly all actives have a fitted effect of over 55% in size
Target sequence (P08659 whole entry, looked up): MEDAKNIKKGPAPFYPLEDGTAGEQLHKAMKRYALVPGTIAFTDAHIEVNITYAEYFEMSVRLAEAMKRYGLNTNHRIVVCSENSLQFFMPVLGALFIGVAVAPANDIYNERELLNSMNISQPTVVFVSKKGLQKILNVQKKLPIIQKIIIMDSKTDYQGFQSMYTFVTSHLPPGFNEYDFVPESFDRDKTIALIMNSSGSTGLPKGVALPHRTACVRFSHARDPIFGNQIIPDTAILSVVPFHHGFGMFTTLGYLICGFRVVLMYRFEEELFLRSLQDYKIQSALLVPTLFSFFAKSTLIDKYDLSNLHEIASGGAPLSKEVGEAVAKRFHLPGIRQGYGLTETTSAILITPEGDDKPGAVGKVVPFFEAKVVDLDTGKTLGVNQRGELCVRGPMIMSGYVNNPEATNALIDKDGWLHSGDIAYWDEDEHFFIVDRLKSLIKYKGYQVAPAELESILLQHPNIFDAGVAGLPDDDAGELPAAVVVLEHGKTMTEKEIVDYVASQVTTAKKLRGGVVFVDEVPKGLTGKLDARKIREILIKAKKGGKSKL
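Purified P. pyralis luciferase (10nM final) with 10uM D-luciferin and 10uM ATP (Km levels) in 50mM Tris acetate pH 7.5, 10mM Mg acetate, 0.01% Tween-20, 0.05% BSA; qHTS 6-point titration, ~60 µM downward; luminescence read.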
NPC1 promoter act: activates the NPC1 promoter | Huh7 NPC1 promoter luciferase reporter, 24 h | Potency, µM (titrated, usually from 9.22 µM), most hits filed as activators | actives 2.4% (n = 320,000) | AID 485313; note: nearly all actives have a fitted effect of over 60% in size
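Readout is luciferase luminescence, reflecting NPC1 promoter activation in stably transfected Huh7 cells after 24 h compound exposure at 37 °C in reduced-serum medium with 10% FBS.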
Numbers stand for hits; - = inactive; ? = inconclusive; . = not tested or not shown; ! = not active in a repeat; [ ] = dose if it differs, or a comment. Calls come from the whole dose curve; as a rule, active = well fitted curve in the direction sought with a large enough effect; inconclusive = small, poorly fitted or top-dose-only effect, or another doubt; inactive = no such curve, though single readings can be large; an effect the other way counts as inactive or inconclusive.

SMILES | SMN2 splice enh | ELG1 genotoxic | Luc counter | Rab9 prom act | FLuc counter | NPC1 promoter act
Cc1ccc2nc(N/N=C/c3ccco3)cc(C)c2c1 | . | - | - | 2.51µM | 2.69µM | 2.82µM
Clc1ccc2nc(CSc3nc4ccccc4o3)cn2c1 | 17.8µM | 2.59µM | - | 1µM | 1.9µM | 0.891µM
Cc1c(CNCCCc2ccccc2)c(C(=O)O)c(C)n1Cc1ccc(Cl)cc1 | - | . | . | . | - | .
Cc1ccc2nc(C(O)C(O)c3nc4ccc(C)cc4[nH]3)[nH]c2c1 (stereo not given) | - | ? | - | - | 11µM | -
CN(C(=O)c1cccnc1)c1nnc(-c2cccnc2)s1 | - | - | - | - | - | -
COC(=O)CN=C1OC(=O)N2C(=O)C3=C4C(C[C@H]5C(=O)N(c6ccccc6)C(=O)[C@H]5[C@H]4[C@@]12Cc1ccccc1)[C@H]1C(=O)N(c2ccccc2)C(=O)[C@H]1[C@H]3C (stereo not given in full) | - | . | - | . | . | .
CCCc1nc2oc3ccccc3c(=O)c2c(=O)n1-c1ccc(C)cc1 | . | ? | . | ? | - | -
Cc1nc2cc(-c3ccc(Cl)cc3)nn2c(NCCN(C)C)c1C | . | ? | - | - | 13µM | ?
Clc1ccccc1Cn1c(/C=C/c2ccco2)nc2ccccc21 | - | - | - | - | 10.7µM | -
CCC(=O)NCCc1nc2cc(NC(=O)c3ccc(OC)cc3)ccc2n1C | 13µM | 8.9µM | - | ? | 17µM | ?
CCOc1nc(-c2ccc(C)cc2)ccc1-c1noc(-c2cccnc2)n1 | . | - | - | - | - | -
CSc1ccc(CCNC(=O)C2CCCN(S(=O)(=O)N(C)c3ccc(F)cc3)C2)cc1 (stereo not given) | . | . | . | . | - | .
CC(=O)c1c(C)[nH]c(C(=O)Nc2nc(-c3ccc(Cl)cc3)cs2)c1C | - | - | - | - | - | -
NS(=O)(=O)c1ccc(CNC(=O)/C=C/c2ccc(Cl)c(Cl)c2)cc1 | - | - | - | - | - | -
Cc1nc(-c2ccc(NC(=O)c3ccccc3C)cc2)cs1 | . | - | - | 1.6µM | 3.4µM | 1.4µM
CCCOc1ccc(C2c3c(oc4ccccc4c3=O)C(=O)N2c2nc(C)c(C(=O)OCC)s2)cc1 (stereo not given) | - | . | . | . | - | .
O=C(COC(=O)c1c2c(nc3ccccc13)CCN(Cc1ccccc1)C2)Nc1c(F)cccc1F | - | - | - | - | ? | -
CCCCN(C)CCCNC(=O)C1CCN(S(=O)(=O)CCC)CC1 | . | . | . | . | - | .
CCOc1ccccc1N(C)C(=O)NCc1noc2ccccc12 | . | . | . | . | - | .
CC1CCN(c2oc(-c3ccc(COc4ccccc4)o3)nc2C#N)CC1 | . | . | . | . | - | .
O=C(NCCc1ccccc1)c1ccccc1NC(=O)C1CCCCC1C(=O)O (stereo not given) | 11µM | ? | - | 2µM | ? | ?
O=C(Nc1ccc(N2CCCCC2)c(Cl)c1)c1ncn[nH]1 | . | ? | - | - | 6µM | ?
CC(=O)N1CCc2cc(Br)cc(S(=O)(=O)CCC(=O)N3CCN(c4ccccc4Cl)CC3)c21 | - | . | . | . | - | .
Cc1ccc(-c2nnc(Nc3ccc(O)cc3)c3ccccc23)cc1S(=O)(=O)N1CCCCC1 | - | . | . | . | - | .
Cc1ccc(-c2csc(N=C(N)N)n2)cc1 | . | - | . | ? | 15µM | ?
SMILES | SMN2 splice enh | ELG1 genotoxic | Luc counter | Rab9 prom act | FLuc counter | NPC1 promoter act
Cc1ccc2c(c1)-c1c(c(C(=O)N3CCN(c4cc(Cl)ccc4C)CC3)nn1C)CS2 | . | . | . | . | - | .
CCc1ccc(-c2nc(CN3CCCC(C(=O)N4CCN(c5cc(Cl)ccc5C)CC4)C3)c(C)o2)cc1 (stereo not given) | - | . | . | . | - | .
c1ccc(OCCSc2nnc3sc4ccccc4n23)cc1 | - | ? | - | 0.316µM | 0.426µM | 0.355µM
S=C(NCCSCc1c(Cl)cccc1Cl)Nc1ccccc1 | - | - | - | - | - | -
O=C(CN1C(=O)COc2ccccc2C1=O)c1ccc2c(c1)OCCO2 | . | - | . | - | 6.7µM | -
CC(=O)c1ccc(S(=O)(=O)Nc2ccc(-c3ccc(N4CCCCC4)nn3)cc2)cc1 | . | . | . | . | 8.5µM | .
Cc1nnc(NC(=O)C(=O)c2cc(C)n(-c3ccc(C)c(C)c3)c2C)s1 | . | . | . | . | - | .
COc1ccccc1C(=O)Nc1nnc(S(=O)(=O)N2CCCCC2)s1 | . | - | . | - | - | -
Cc1ccc(S(=O)(=O)c2nc(-c3ccccc3Cl)oc2N(C)C)cc1 | . | ? | . | - | 15µM | -
CSc1ccc(/C=N/Nc2ccc(Cl)c(C(=O)O)c2)cc1 | 1.78µM | ? | - | ? | 0.536µM | 0.1µM
CCOc1ccccc1NC(=O)C1=C(C)Nc2ncnn2C1c1ccc(C)o1 (stereo not given) | . | . | . | . | - | .
O=C(COC(=O)C1CCC1)Nc1ccc(OC(F)F)cc1 | - | - | - | - | ? | -
Cc1cc(C)cc(NC(=O)Nc2ccc3c(c2)N(C)C(=O)CS3)c1 | - | - | - | - | ? | -
O=S(=O)(Nc1ccccc1)c1ccc(-c2csnn2)cc1 | . | - | . | - | - | -
Cc1ccc(-c2cc(C(=O)N3CCN(S(=O)(=O)c4ccc(Br)s4)CC3)[nH]n2)c(C)c1 | . | . | . | . | - | .
O=C(C1CCC1)N1CCCc2cc(S(=O)(=O)N3CCN(c4cccc(Cl)c4)CC3)ccc21 | . | . | . | . | - | .
Cc1nc(NS(=O)(=O)c2ccccc2)sc1C(=O)NNS(=O)(=O)c1ccccc1 | . | - | . | - | - | -
CC(C)n1c2ccccc2c2nnc(SCC(=O)Nc3ccccc3C(=O)O)nc21 | - | - | - | - | 19µM | -
N#CCCN1CCN(C(=S)c2ccc(-c3cccc(Cl)c3)o2)CC1 | - | ? | - | ? | 19µM | -
CCC(C)(O)c1[nH]c2ccc(C(=O)OC)cc2c1C (stereo not given) | . | - | . | - | 21µM | -
CC1=NN(c2nc(-c3ccc(F)cc3)cs2)C(=O)C1 | - | - | - | - | 16.9µM | -
COc1ccc2c(c1)CCc1c(C(=O)Nc3cc(OC)c(Cl)cc3OC)noc1-2 | - | . | . | . | - | .
COc1ccc(-n2nc3ccc(NS(C)(=O)=O)cc3n2)cc1Cl | - | 16µM | - | - | 3.4µM | ?
Cc1cccc(C(=O)N=c2sccn2C)c1[N+](=O)[O-] | . | 10.3µM | . | ? | 15.1µM | 2.82µM
CC(=O)c1ccc(S(=O)(=O)Nc2ccc(-c3ccc(N4CCCCCC4)nn3)cc2)cc1 | . | . | . | . | 11µM | .
SMILES | SMN2 splice enh | ELG1 genotoxic | Luc counter | Rab9 prom act | FLuc counter | NPC1 promoter act
Cc1nn(C)cc1/C=C/C(=O)c1ccc(O)cc1 | -[1.84 µM] | 21µM | - | ? | 13µM | ?
Cc1ccc(-c2csc(N3C(=N)SCC3=O)n2)cc1 | . | 10.3µM | . | 2.82µM | 2.39µM | ?
O=C(CN1CCCc2ccccc21)N/N=C/c1ccc(O)cc1O | - | 21µM | - | - | 15µM | -
c1ccc(-c2ccc(-c3csnn3)cc2)cc1 | ? | - | - | 2µM | ? | 2.2µM
CCn1c(SCc2c(F)cccc2Cl)nc(=O)c2c(C(=O)OC)cc(C3CC3)nc21 | . | . | . | . | - | .
Cc1cccc(NC(=O)CCCNC(=O)c2ccc(Cl)cc2)n1 | . | - | . | - | - | -
O=C(Nc1ccccc1F)Nc1ccc([N+](=O)[O-])cc1Cl | . | - | . | 3.98µM | ? | ?
CCSc1nnc(NC(=O)c2ccc3c(c2)OCO3)s1 | 10µM | 2.1µM | - | 1.6µM | 6.7µM | 2.5µM

Source: PubChem
